Screens (PubChem)
Hits are enriched below; roughly 1.7% of the tested compounds scored in any of these assays.
PTHR1 agonist: qHTS for PTHR1 Agonists: Primary Screen | Potency, µM (titrated, usually from 115 µM), hits mostly activators | Parathyroid hormone/parathyroid hormone-related peptide receptor (Homo sapiens), Q03431 | AID 743266, 2014 | HEK293 GP2 PTHR1 cells, GloSensor cAMP luminescence, 1 h | hit rate 0.075% among 410,000; further: nearly all actives have a fitted effect of over 55% in size
Target sequence (Q03431 whole entry, looked up): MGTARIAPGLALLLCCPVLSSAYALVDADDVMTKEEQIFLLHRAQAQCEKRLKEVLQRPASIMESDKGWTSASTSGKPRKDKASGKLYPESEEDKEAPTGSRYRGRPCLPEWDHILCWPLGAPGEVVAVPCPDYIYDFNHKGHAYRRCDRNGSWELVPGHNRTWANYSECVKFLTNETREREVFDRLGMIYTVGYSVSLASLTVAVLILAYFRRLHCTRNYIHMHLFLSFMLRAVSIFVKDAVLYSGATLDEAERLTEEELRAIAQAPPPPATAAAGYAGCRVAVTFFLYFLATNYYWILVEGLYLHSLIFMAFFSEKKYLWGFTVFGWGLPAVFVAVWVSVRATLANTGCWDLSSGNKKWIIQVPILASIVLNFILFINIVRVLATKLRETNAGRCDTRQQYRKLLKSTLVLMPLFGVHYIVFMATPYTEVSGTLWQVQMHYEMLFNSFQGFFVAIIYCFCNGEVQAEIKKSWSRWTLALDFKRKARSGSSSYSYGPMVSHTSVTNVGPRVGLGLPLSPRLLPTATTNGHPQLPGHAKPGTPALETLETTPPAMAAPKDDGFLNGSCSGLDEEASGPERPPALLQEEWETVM
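HEK-293-derived GP2 cells expressing PTHR1 and a GloSensor cAMP reporter, 3,000/well, plated overnight, given luciferin plus IBMX (each 0.5 mM as added) for 1 h at 37 °C, then compound for 1 h at 37 °C. Luminescence was read after 15 min at room temperature.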
GLP1R inv ag: qHTS of GLP-1 Receptor Inverse Agonists (Inhibition Mode); hit rate 1.6% among 410,000; Glucagon-like peptide 1 receptor (Homo sapiens), P43220; HEK293 GLP-1R CRE-luciferase, luminescence, 24 h; GLP-1R form is constitutively active; Potency, µM (top dose mostly 38.3 µM), actives largely listed as inhibitors; further: nearly all actives have a fitted effect of over 55% in size
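GLP-1R inverse agonism mode: basal reporter luminescence in engineered HEK293 cells measured after one day of compound exposure at 37 deg C, with a 12 min room-temperature detection step.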
GLP1R cytotox: qHTS of GLP-1 Receptor Inverse Agonists: Cytotox Screen. Potency, µM (doses to about 38.3 µM), usual class: inhibitors. HEK293 cAMP-luciferase reporter cells, luminescence, 24 h. hit rate 0.13% among 410,000;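 further: loss of luciferase light is scored as toxicity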
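Cells in DMEM/10% Nu serum/1% pen-strep, 1536-well format. Pre-incubated 12 h, dosed with 23 nL compound, incubated a further 24 h. Luciferase detection, 12 min at room temp, luminescence.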
GLP1R ag: qHTS of GLP-1 Receptor Agonists | Glucagon-like peptide 1 receptor (Homo sapiens), P43220 | HEK293 GLP-1R CRE-luciferase, luminescence, 4-6 h; cells express a hypersensitive GLP-1R form | Potency, µM (titrated, usually from 45.6 µM), actives largely listed as activators | hit rate 0.007% among 380,000
Hits are given with their value. The call rests on the fitted dose curve; in most records, active means well fitted curve in the direction sought with a large enough effect; inconclusive means small, poorly fitted or top-dose-only effect, or another doubt; inactive means no such curve, though single readings can be large; an effect the other way counts as inactive or inconclusive.

What do the screens show for `CC(=O)N1/C(=C/c2ccc(N(C)C)cc2)C(=O)c2ccccc21`?
PTHR1 agonist: inactive; GLP1R inv ag: 10µM; GLP1R cytotox: inconclusive; GLP1R ag: inactive

What do the screens show for `CCn1cc(CN2CCC(C(=O)Nc3ccc(Oc4ccccc4F)cc3)CC2)cn1`?
PTHR1 agonist: inactive; GLP1R inv ag: inconclusive; GLP1R cytotox: inactive; GLP1R ag: inactive

Results for COc1ccc2c(C)c(CCC(=O)NCCc3ccccc3)c(=O)oc2c1 ?
PTHR1 agonist: inactive; GLP1R inv ag: inactive; GLP1R cytotox: inactive

How did CCN(CC)c1ccc(NC(=O)c2c(C)nn(-c3ccc(F)cc3)c2-n2cccc2)c(C)c1 do in these assays?
PTHR1 agonist: inactive; GLP1R inv ag: 5.01µM; GLP1R cytotox: inactive; GLP1R ag: inactive

Results for O=C(Cn1cc(/C=N/NC(=O)c2cccc3ccccc23)c2ccccc21)Nc1ccc(F)cc1 ?
PTHR1 agonist: inactive; GLP1R inv ag: 1.58µM; GLP1R cytotox: inactive; GLP1R ag: inactive

How did COc1ccccc1CNC(=O)CN1C(=O)CCc2cc(S(=O)(=O)N3CCCCC3)ccc21 do in these assays?
PTHR1 agonist: inactive; GLP1R inv ag: inactive; GLP1R cytotox: inactive

How did [2H]c1c([2H])c([2H])c(C(=O)c2sc(N3CCCCCC3)nc2-c2ccccc2)c([2H])c1[2H] do in these assays?
PTHR1 agonist: inactive; GLP1R inv ag: inconclusive; GLP1R cytotox: inactive; GLP1R ag: inactive

What do the screens show for `O=[N+]([O-])c1ccc(O)c(-c2ccnc3cc(-c4ccccc4)nn23)c1`?
PTHR1 agonist: inactive; GLP1R inv ag: inconclusive; GLP1R cytotox: inactive; GLP1R ag: inactive

How did CS(=O)(=O)N(CCc1ccccc1)CC(=O)Nc1ccc(OCc2ccccc2)cc1 do in these assays?
PTHR1 agonist: inactive; GLP1R inv ag: 11µM; GLP1R cytotox: inactive; GLP1R ag: inactive

Results for C=CC(=O)N1C/C(=C/c2ccc(Cl)cc2)C(=O)/C(=C\c2ccc(Cl)cc2)C1 ?
PTHR1 agonist: inactive; GLP1R inv ag: inconclusive; GLP1R cytotox: 3.16µM; GLP1R ag: inactive

What do the screens show for `COc1ccc(C(=O)OCCc2sc[n+](CC(=O)c3ccccc3)c2C)cc1`?
PTHR1 agonist: inactive; GLP1R inv ag: inactive; GLP1R cytotox: inactive; GLP1R ag: inactive

Results for Cc1cccc(N(Cc2cc(=O)[nH]c3ccccc23)C(=O)CCl)c1 ?
PTHR1 agonist: inactive; GLP1R inv ag: 2.5µM; GLP1R cytotox: inactive; GLP1R ag: inactive

Results for O=C(CCS(=O)(=O)c1ccccc1)N(Cc1cccnc1)c1nc2c(Cl)cccc2s1 ?
PTHR1 agonist: inactive; GLP1R inv ag: inactive; GLP1R cytotox: inactive

Results for O=C(Cn1cc(SCc2ccccc2F)c2ccccc21)N1CCCCC1 ?
PTHR1 agonist: inactive; GLP1R inv ag: inactive; GLP1R cytotox: inactive

How did Cc1ccsc1CN(C)CC(=O)Nc1cccc(S(=O)(=O)N(C)c2ccccc2)c1 do in these assays?
PTHR1 agonist: inactive; GLP1R inv ag: 8.91µM; GLP1R cytotox: inactive; GLP1R ag: inactive

What do the screens show for `COC(=O)c1c(SC)nc2ccccc2c1OCc1ccc(Cl)cc1`?
PTHR1 agonist: inactive; GLP1R inv ag: inconclusive; GLP1R cytotox: inactive

How did CCOc1ccc(-c2cn3c(n2)sc2cc(C(=O)NCCCN(CC)CC)ccc23)cc1 do in these assays?
PTHR1 agonist: inactive; GLP1R inv ag: 10µM; GLP1R cytotox: inconclusive

How did CCCCNC(=O)C1(C)CCN1C(=O)c1cc2ccccc2s1 (configuration not stated) do in these assays?
PTHR1 agonist: inactive; GLP1R inv ag: inconclusive; GLP1R cytotox: inactive; GLP1R ag: inactive

How did O=C(Nc1cccc(-c2cccc(Cl)c2)c1)C1CCN(Cc2ccc(CO)o2)CC1 do in these assays?
PTHR1 agonist: inactive; GLP1R inv ag: 3.5µM; GLP1R cytotox: inconclusive; GLP1R ag: inactive

Results for COc1cc(-c2noc(-c3ccc(NC4CCCCC4)c([N+](=O)[O-])c3)n2)cc(OC)c1OC ?
PTHR1 agonist: inactive; GLP1R inv ag: inactive; GLP1R cytotox: inactive

Results for Cc1cccc(C)c1NC(=O)c1cn(-c2ccccc2)nc1-c1ccccc1 ?
PTHR1 agonist: inactive; GLP1R inv ag: inactive; GLP1R cytotox: inactive; GLP1R ag: inactive

What do the screens show for `Cc1ccc(NC(=O)C2CCCN(S(=O)(=O)c3ccc4c(c3)CCCC(=O)N4)C2)cc1Cl` (configuration not stated)?
PTHR1 agonist: inactive; GLP1R inv ag: inconclusive; GLP1R cytotox: inactive; GLP1R ag: inactive

How did O=C(Nc1ccc(OC(F)(F)F)cc1)C1CCCN(C(=O)c2ccc(Cl)cc2)C1 (configuration not stated) do in these assays?
PTHR1 agonist: inactive; GLP1R inv ag: inconclusive; GLP1R cytotox: inactive; GLP1R ag: inactive

What do the screens show for `O=C1CC(N(CCc2ccccc2)C(=S)Nc2ccccc2)C(=O)N1c1ccccc1` (configuration not stated)?
PTHR1 agonist: inactive; GLP1R inv ag: inconclusive; GLP1R cytotox: inactive; GLP1R ag: inactive

Results for Cc1cc(C(C)(C)C)ccc1OCCOCCN1CCCC1 ?
PTHR1 agonist: inactive; GLP1R inv ag: 13µM; GLP1R cytotox: inactive; GLP1R ag: inactive

What do the screens show for `CCOc1ccc(OCC(=O)Nc2ccccc2N2CCCC2)cc1`?
PTHR1 agonist: inactive; GLP1R inv ag: 10µM; GLP1R cytotox: inactive; GLP1R ag: inactive

Results for Clc1cccc(Cl)c1CSc1cc2c(nn1)-c1ccccc1CC2 ?
PTHR1 agonist: inactive; GLP1R inv ag: inactive; GLP1R cytotox: inactive; GLP1R ag: inactive

Results for Cc1onc(-c2ccc(Br)cc2)c1C(=O)Nc1ccc(Br)cc1F ?
PTHR1 agonist: inactive; GLP1R inv ag: inactive; GLP1R cytotox: inactive

Results for COc1ccc(CCNC(=O)C(=O)NCC(c2cccs2)S(=O)(=O)c2ccc(F)cc2)cc1 (configuration not stated) ?
PTHR1 agonist: inactive; GLP1R inv ag: inconclusive; GLP1R cytotox: inactive

Results for NC(=O)C1CCN(Cc2nc3cc(Cl)ccc3c(=O)[nH]2)CC1 ?
PTHR1 agonist: inactive; GLP1R inv ag: inactive; GLP1R cytotox: inactive; GLP1R ag: inactive

Results for O=C(CN1C(=O)NC2(CCc3ccccc32)C1=O)Nc1cccc(Cl)c1 (configuration not stated) ?
PTHR1 agonist: inactive; GLP1R inv ag: 11.2µM; GLP1R cytotox: inactive; GLP1R ag: inactive

Results for CCc1ccc(C(C)NC(=O)c2ccc3c(c2)OCO3)cc1 (configuration not stated) ?
PTHR1 agonist: inactive; GLP1R inv ag: 11.2µM; GLP1R cytotox: inactive; GLP1R ag: inactive

How did CC1CC(C)CN(c2ccc(C(=O)NCc3ccc4c(c3)OCO4)cc2[N+](=O)[O-])C1 (configuration not stated) do in these assays?
PTHR1 agonist: inactive; GLP1R inv ag: 11µM; GLP1R cytotox: inactive; GLP1R ag: inactive

How did Cc1ccc2nc(-c3ccccc3F)c(Nc3ccc(Cl)cc3)n2c1 do in these assays?
PTHR1 agonist: inactive; GLP1R inv ag: 11.2µM; GLP1R cytotox: inactive
